Measurements from the supplement of paper PMC11417369.
± gives the standard deviation of the averaged measurements. Whole data set: some 25,000 sequences, median “ln(normalized median fluorescence intensity)” near 8.6, cut for the highest 2% near 10. Only a selection was taken, and the highest values are over-represented in it overall.

Each sequence was assayed on PfAP2-EXP AP2 domain (GST-tagged) (assay: gcPBM binding intensity (ln(normalized median fluorescence intensity)); higher = stronger DNA binding).
Method in brief: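 Alexa488 anti-GST antibody, scanned at 488 nm, detected GST-tagged P. falciparum DNA-binding domains that had been expressed in E. coli and incubated for 1 h on an Agilent 4 × 180k array. The array carried primer-extended double-stranded 36-bp intergenic genomic probes and negative controls. Binding intensity is the highest Masliner-normalised natural-log median intensity across replicate spots of either orientation of each probe.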

Sequence	gcPBM binding intensity (ln)
AAATAGAGAAATACAAGTACATATCAAACCAATCTA [XGTACX_site2756]	8.52 ± 0.42
TTTTGTTGCTCTTTTTTTTTTTTTTTTAACTGTATG [CACACA_negctrl_site1072]	8.57 ± 0.43
TGGTATTAAGGAGAGGGTACAAAAAAAAAAAAAAAA [XGTACX_site1668]	8.28 ± 0.49
TATTGCCCTGGACACACACACATATATATATATATA [CACACA_site5389]	10.2 ± 0.51
ATACATACATACATACGTACATATGTATATATATAT [XGTACX_site8498]	9.7 ± 0.19
TATATATTATATATATGTACTTATTTATTAATTTAT [XGTACX_site5253]	8.29 ± 0.25
TTATAAATGTAACGATGTACTTTTAAAAGTTTCCTT [XGTACX_site109]	8.36 ± 0.38
CAAAAATAATAGAATACATGCAAAAATAAATGTATA [TGCATGCA_site196]	9 ± 0.071
TATATATATATATAAGTGCATATAAAAATCGTTCGT	10.3 ± 0.18
TATTTTGTATTCATTTGTCACATATAATAGATAGGA [TGCATGCA_negctrl_site9]	8.69 ± 0.32
TTTTTTCTTTTTTTTTGTACATATAATATTTATGTT [XGTACX_site302]	8.62 ± 0.4
CTTTAAACCCTGAACACACACAAATACACCCAAAAA [CACACA_site4297]	8.81 ± 0.42
TGTGCACGTTCTGTGACACACATTTAAATGTGCTTA [CACACA_site176]	8.62 ± 0.35
TCAAAAAAGACACACCGTACATACTATTTGGACAGG [XGTACX_site7699]	8.51 ± 0.36
TTACATACAATTGGTGTGCACATATATATATATATA	10.3 ± 0.33
CTTACCAAAAGACACACACACACAAGATATATAAAT [CACACA_site6964]	8.77 ± 0.56
TCCATATGCAAACTGGTGCACAAGTAGCTTTTATAT	8.99 ± 0.3
ATATATATGTATATATGTACATATATGTATATATAT [XGTACX_site4772]	8.66 ± 0.17
GATTATTTTATAAGTACACACATTTATATATAATAA [CACACA_site2573]	8.41 ± 0.33
TTTTTTTTTTTTTTTTTTTTACGATATATTTTAAAA [XGTACX_negctrl_site401]	8.03 ± 0.67
TTTTTAATAATCTCTCAAAATGTTCTTATATTTTAC [CACACA_negctrl_site1691]	8.11 ± 0.26
ATATTATGTCTACATAAACACACATATATATAAAAA [CACACA_site7976]	8.62 ± 0.48
TCATATCTTTTGAGCACACATATATATATATAAAGG [CACACA_site3338]	8.71 ± 0.34

Sequence	gcPBM binding intensity (ln)
ATACAATAATATAAATGTACAAATTATATCTTCATT [XGTACX_site8994]	8.37 ± 0.33
AAATCAAACTTTGGTGTGCACAAATATATACATATA [GTGCAC_site9986]	9.1 ± 0.29
AAATATACATACATATGTACATATATATATATATAT [XGTACX_site8202]	10.1 ± 0.45
CATATATATTTTATATGTACATATATATTTTATATA [XGTACX_site8665]	8.45 ± 0.25
ATCAAAAGAAAACACACACACATACATATATATATA [CACACA_site3795]	9.81 ± 0.28
TTTGTGTAAAGAATCAGTACATATAATATATATATA [XGTACX_site1972]	9.34 ± 0.33
TATTATTTTAATTATTCACACATTATTATAAAAATT [CACACA_site5538]	8.3 ± 0.33
ATTATATAATTGTCTTCACACACACCGATATATATA [CACACA_site8883]	8.93 ± 0.51
GCTATAAATATAATCACACATAAATATATAATATAT [CACACA_site5144]	8.23 ± 0.29
AAAAATAAAGGGTGTGCACACAAAAATATATATATA [CACACA_site1727]	9.805 ± 0.078
ATTGAAAATTGTTGCACACATAATAATTAAATATAT [CACACA_site1857]	8.37 ± 0.23
GCTCAATGTTTTACATGTACATATATATATATATAT [XGTACX_site8210]	10.2 ± 0.33
TTACATATGGTTAGTAGTACATATATAAATGTAAAT [XGTACX_site7206]	8.62 ± 0.47
TATACATTATTATTATGTACTTAAATATATATTATA [XGTACX_site5173]	8.35 ± 0.34
TATATATATATATTCACACATAAATATATGCACCCA [CACACA_site4263]	9.96 ± 0.2
AAAAAAAAAAAAAAAACACACATACACCCCCACCCA [CACACA_site9117]	10.4 ± 0.3
ATAATATAGAAACACACACACATATATATATACATT [CACACA_site555]	8.71 ± 0.29
CATTATAAGAAACACACACACATATATATATATATA [CACACA_site1051]	10.2 ± 0.47
GAATTAATTTTAAAACGTACATGGGTGTATTTACAC [XGTACX_site5939]	8.86 ± 0.3
TGTATGAAATATATTACACACATATATAATATATAT [CACACA_site793]	8.36 ± 0.3
TATATATATATATATACACACATACAGATATATATT [CACACA_site4629]	10.2 ± 0.36
TTAAAAAAATAATTAACACACACATGTATATCTATA [CACACA_site9026]	8.21 ± 0.42
AGAATAAATAAATATTGTACATATAAAATATATATA [XGTACX_site896]	8.39 ± 0.35

Sequence	gcPBM binding intensity (ln)
ACATACATACACCCACGTACGTACCGAAACACCACC [XGTACX_site1212]	9.11 ± 0.35
GATTCTTCACCGTACTCACACATATATATATATATA [CACACA_site5665]	10.2 ± 0.52
ATATATATATATATGTGTACATATGTATATATATCT [XGTACX_site2930]	10.1 ± 0.4
TATATATATATATATATAATACGAATTTGTAGTACA [TGCATGCA_negctrl_site224]	10.2 ± 0.16
TATATATATACATATTGTACATGTGTATATTTTTTT [XGTACX_site361]	8.93 ± 0.042
GGATAAAATGCTACGAGTACATAAGCATTTTTCCCT [XGTACX_site7796]	8.73 ± 0.35
ATATATATATATATATGTACATATATATATGTATAT [XGTACX_site3959]	10.2 ± 0.33
TATATATATATGTATACACACATATGTATGTTATGT [CACACA_site4053]	9.65 ± 0.28
TATAACATAGGACACACACACATACATACACAAAAA [CACACA_site5062]	8.94 ± 0.35
ATACATATATATATATGTACATATGTATTTTTTATT [XGTACX_site105]	8.63 ± 0.38
TTAAAAAAAAAAAAAAGTACATAAGTATATATAATA [XGTACX_site4295]	8.43 ± 0.45
TGTATTATATATGTGTGTACATATTTTTTTTTTTTT [XGTACX_site3351]	8.47 ± 0.34
TTATCATTTTAAATCACACACATATATATATATATA [CACACA_site2849]	10.1 ± 0.49
TTTCTAGTTACAAGAGTGCATAATATATAAAAATAA [GTGCAC_site9874]	8.85
TGGTTTCAATAATTAATAAAATATATTATTGTGAAA [CACACA_negctrl_site442]	7.95 ± 0.41
GTGTAATATATTTTTCGTACATATTATATATATATA [XGTACX_site1675]	9.8 ± 0.37
AAAAATTTTATATTCACACACATATATATATATATA [CACACA_site624]	10.2 ± 0.42
ATATATATATATATATGTACACATTAATGTTTTTTT [XGTACX_site167]	10.4 ± 0.24
GCACATCTATATGAAACACACATGGAAACATCTCTT [CACACA_site7793]	8.47 ± 0.35
AAAAAATGGCTAGTTTGTACACAAAAGTTATTGCAT [XGTACX_site5381]	8.43 ± 0.33
GGCATACACGAACACACACACACACGCACATATATA [CACACA_site6426]	8.96 ± 0.52
CATATAATAAATAATACACACATATTGTAAATATAT [CACACA_site5734]	8.43 ± 0.44
ACAAAAAAAAAGGAAACACACAAAAAAAAAAAATAA [CACACA_site3523]	8.44 ± 0.59

Sequence	gcPBM binding intensity (ln)
ATAATCATAAAATAAACACACATATATAAATATATT [CACACA_site276]	8.27 ± 0.47
TTTATTCTCAAACACACACACATATATATATATATA [CACACA_site2895]	10.2 ± 0.51
TTATATTATATATATGTGCACATTTTTAAACTTGGA	8.71 ± 0.27
TTGTAATATCTTGTCACACATATATATATATATATA [CACACA_site4937]	10.2 ± 0.57
AAAAAATGCGACATGTGTACACATATATATATATAT [XGTACX_site1679]	10.4 ± 0.11
CATACATACAGACACACACACATATATATATATATA [CACACA_site2920]	10.1 ± 0.35
TATATATATATATGTACACACACACCGATAAATAAA [CACACA_site8041]	10.21 ± 0.085
TTCACTTTTTTTTTTTTTTTTTTTTTTTTTTTTATT [GTGCAC_negctrl_site350]	8.07 ± 0.56
AATAAGTTATTATTTTGTACACATAAATAATACGTT [XGTACX_site814]	8.32 ± 0.3
AAAAATTTATTTTTAGGTACACAATTGAATTATTTA [XGTACX_site7008]	8.16 ± 0.27
TTTTTTATTAAATATATATAATAATAATAATTTGTA [CACACA_negctrl_site1719]	7.9 ± 0.37
ATAAAAAATATCACATAAAATAAAAAAAGAAAGGAT [XGTACX_negctrl_site294]	9.06 ± 0.52
TTACAAATATTATAATGTACCCATTTTTTTTGCCTT [XGTACX_site6612]	8.47 ± 0.39
ATATAAATGTATATGACACACATATATATATATATA [CACACA_site889]	9.91 ± 0.3
ATATATATTATGTGTGTGCACTTTTGTTATTATTAT	9 ± 0.33
ACATTTATTTTGAATGGTACACTATTATTATGAAAT [XGTACX_site4384]	8.36 ± 0.38
TATAAATAAAAACACACACACACATATATATATATA [CACACA_site2268]	9.99 ± 0.39
CCATAAAAAGGATACACACACACACCCACATATATA [CACACA_site903]	8.71 ± 0.45
TAATATAATATATAGGTGCAATATTAACAAAAATTT	8.63 ± 0.085
TACCTATACAGACACACACACACACGCCCACAAAAA [CACACA_site6375]	8.77 ± 0.35
